# Assay outcomes from PubChem.
# RGS16-Gao – regulators of human RGS16-Galphao interaction; bead-based flow cytometry RGS16-Galphao binding, fluorescence; actives lie on both sides; binding response (% of control), % at 10 µM; hit rate 0.38% among 220,000; AID 1441; call rule not given here;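 note: Galphao activated by GDP with aluminum fluoride before binding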
# Target sequence (O15492 whole entry, looked up): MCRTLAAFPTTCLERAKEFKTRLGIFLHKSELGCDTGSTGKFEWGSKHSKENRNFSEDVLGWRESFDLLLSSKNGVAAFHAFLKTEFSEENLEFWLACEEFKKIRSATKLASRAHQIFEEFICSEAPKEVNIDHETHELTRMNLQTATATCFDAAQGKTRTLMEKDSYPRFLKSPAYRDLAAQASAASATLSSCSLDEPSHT
# Target sequence (P09471 whole entry, looked up): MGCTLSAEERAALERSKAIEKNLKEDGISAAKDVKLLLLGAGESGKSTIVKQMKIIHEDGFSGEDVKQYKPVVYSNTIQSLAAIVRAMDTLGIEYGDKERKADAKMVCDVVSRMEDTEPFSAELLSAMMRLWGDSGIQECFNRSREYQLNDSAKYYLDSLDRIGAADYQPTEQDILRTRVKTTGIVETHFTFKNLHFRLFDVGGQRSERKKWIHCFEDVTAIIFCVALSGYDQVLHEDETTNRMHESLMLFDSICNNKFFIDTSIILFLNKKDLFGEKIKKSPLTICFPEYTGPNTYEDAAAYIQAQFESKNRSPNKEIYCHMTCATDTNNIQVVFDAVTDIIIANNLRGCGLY
# GSH bead fluor – compound fluoresces at 488/530 nm on GSH beads | GSH beads flow cytometry, compound fluorescence 488/530 nm; active compounds read high | fluorescence (KMESF) at 10 µM | hit rate 0.25% among 190,000; in the data active = fluorescence above about 89;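 note: glutathione beads carrying GST-tagged Bcl family fusion proteins plus one bare bead set; values are compound well signal with DMSO vehicle wells as background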
# Avidin fluor – compound fluoresces at 488/530 nm on avidin beads; hit rate 0.38% among 220,000; fluorescence (KMESF) at 10 µM; compound fluorescence 488/530 nm, flow cytometry; active compounds read high; in the data active = fluorescence above about 47
# RGS8-Gao – modulates binding of RGS8 to human Galphao. multiplexed bead flow cytometry; actives lie on both sides. hit rate 0.34% among 220,000. P09471. response (percent of control binding), % at 10 µM; in the data active = response below about 60% or above about 140%; inactive = in between;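 note: Galphao activated as the GDP aluminium fluoride complex binding bead-coupled RGS8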
# RGS4-Gao reg – modulates binding of RGS4 to human Galphao; hit rate 0.33% among 220,000; AID 1415; Multiplexed bead flow cytometry; actives lie on both sides; binding response (% of control), % at 10 µM; in the data active = binding response below about 49% or above about 150%; inactive = in between;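 note: fluorescent Galphao activated with aluminum fluoride binding bead-coupled RGS4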
# RGS7-Gao – regulators of human RGS7-Galphao interaction; P09471; Multiplexed bead flow cytometry, RGS7-Galphao binding; actives lie on both sides; binding response (% of control), % at 10 µM; hit rate 0.35% among 220,000; in the data active = binding response below about 49% or above about 150%; inconclusive = no clear call, values can overlap the other calls; inactive = in between;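 note: fluorescent Galphao held in activated GDP-AlF4 state binding bead-coupled RGS7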
# The depositor's hits bear a star; ? = inconclusive; nt = not tested or not shown; + = active, no number; ! = not active in a repeat; [ ] = remark or other dose. Rows were chosen to be rich in hits. Some 1.2% of all compounds tested hit in one or more screens of this group.
SMILES,RGS16-Gao,GSH bead fluor,Avidin fluor,RGS8-Gao,RGS4-Gao reg,RGS7-Gao
CCn1c(P(C)(=O)O)nc2cc(NC(=O)c3ccccc3Cl)ccc21,101,14,5,102,102,98
COc1ccccc1N1CCN(C(=O)CSc2nc(-c3ccccc3)cc(=O)[nH]2)CC1,103,22,29,101,100,97
CCCOC(=O)c1c(NC(=O)C2CCCO2)sc(C(=O)OC)c1C (stereo unspecified),55,12,0,88,102,114
O=C(Nc1ccccn1)C(=O)N1CCCCC1,59,96*,5,87,89,94
COc1ccc(CNc2nc3ccccc3n2C)c(O)c1,102,nt,8,103,98,?
CC(C)COc1ccc(/C(O)=C2/C(=O)C(=O)N(CCN(C)C)C2c2ccncc2)cc1 (stereo unspecified),158,20,19,115,111,108
Cc1cccc(NC(=O)c2ccccc2-c2ccccc2)c1,98,17,9,99,97,?
CCC1(CC)C(=O)NC(=O)NC1=NCCc1ccc(O)cc1,99,14,75*,96,97,108
CC(=O)Oc1ccc2c(c1)Oc1cc(OC(C)=O)ccc1C21OC(=O)c2ccccc21,888*[activator],200*,399*,165*[activator],581*[activator],628*[activator]
c1ccc(C2=Nc3ccccc3SC2c2nc3ccccc3[nH]2)cc1 (stereo unspecified),135,30,18,111,101,102
CCCNc1nc(C)cc(-c2cc(C(=O)NCc3ccccc3)on2)n1,96,nt,9,104,97,?
Cc1cccc(OCc2nnc(SCC(=O)c3ccccc3)o2)c1,104,14,64*,98,105,130
CCOc1ccc(C(=O)Nc2cc(-c3nc4ccccc4[nH]3)ccc2C)cc1[N+](=O)[O-],92,26,65*,97,110,120
CCOC(=O)/C=C(\C)Nc1cc(C)nn1-c1ccccc1,-13,22,0,8.3*,23*,11*
Cc1sc2ncn(CC(=O)NCCCC(=O)N3CCN(c4ncccn4)CC3)c(=O)c2c1C,136,5,52*,102,117,135
CC(=O)OCC(=O)Nc1ccc(Cl)cc1Cl,113,231*,4,112,124,114
CC(=O)C1=C(O)C(=O)N(Cc2cccnc2)C1c1ccc(Cl)cc1 (stereo unspecified),100,16,21,100,100,102
CCOc1ccc(OCC)c(NC(=O)C2CCN(c3ncccn3)CC2)c1,104,33,15,100,100,101
COc1ccc2[nH]c(=O)c(CN(Cc3nnnn3Cc3ccc(F)cc3)CC3CCCO3)cc2c1 (stereo unspecified),104,12,105*,100,108,144
CCOC(=O)C1(Cc2ccccc2C)CCCN(C(=O)CCc2cccnc2)C1 (stereo unspecified),114,17,24,104,104,107
Cc1ccc([N+](=O)[O-])cc1NC(=O)/C=C/C(=O)O,96,nt,8,101,96,?
CC(=O)c1cccc(NC(=O)NCCc2c[nH]c3ccccc23)c1,88,nt,7,96,89,?
Cc1ccc(CN2CCSc3ccc(C(=O)NCc4cccnc4)cc32)cc1,93,13,8,98,96,?
CN(CC(=O)NCc1ccncc1)S(=O)(=O)c1ccc(Cl)cc1,106,23,11,103,96,102
O=C(COc1ccc(Cl)cc1Cl)N/N=C1\CCCc2ccccc21,5,27,2,23*,34*,27*
SMILES,RGS16-Gao,GSH bead fluor,Avidin fluor,RGS8-Gao,RGS4-Gao reg,RGS7-Gao
O=C(Nc1cccc(Br)c1)c1ccc(OC2CSC2)cc1,100,13,10,101,99,95
CCc1ccc(-c2nc(NC(=S)NC(=O)c3cccs3)sc2C)cc1,98,24,57*,98,99,114
Cc1ccc(CC23CN4CCN(CC(C4)C2O)C3)c(C)c1 (stereo unspecified),101,22,69*,97,103,121
COC(=O)C1=C(C)OC(N)=C(C#N)C1c1cc(C)sc1C (stereo unspecified),103,273*,7,108,104,112
Cc1nnc(SCC(=O)N2CCN(c3ccccc3)CC2)n(N)c1=O,101,19,6,100,103,98
O=C(CSc1nnc(-c2ccncc2)n1-c1ccc(Cl)cc1)N1CCOCC1,104,18,77*,98,107,132
Cc1cc(C(=O)Nn2c(C)nc3ccccc3c2=O)ccc1[N+](=O)[O-],95,12,12,99,95,101
COc1ccc(C(=O)Nc2ccc(S(=O)(=O)N3CCOCC3)cc2)cc1OC,102,35,12,101,102,100
CC(C)Cn1c(N)c(C(=O)CSc2ncnc3sc4c(c23)CCCC4)c(=O)n(C)c1=O,91,101*,3,98,101,98
CCN(CC)CCNC(=O)c1ccccc1C(=O)c1ncc[nH]1,112,19,107*,106,113,139
CCOC(=O)/C(C#N)=C/Nc1ccccc1OC(F)(F)F,91,nt,105*,95,134,?
O=C(COC(=O)/C=C/c1cccs1)Nc1ccc2ccccc2c1,95,12,68*,93,69,133
Cc1cc(N2CCOCC2)c2c(N)c(C)cc(C)c2n1,103,26,61*,99,106,148
Cc1nn(CC(=O)NCC2CCCO2)c(=O)c2ccccc12 (stereo unspecified),108,270*,9,102,104,106
CC(C)(C)OC(=O)N1CCC(c2cc(=O)n3[nH]cc(C(=O)Nc4ccc(F)c(Cl)c4)c3n2)CC1,99,nt,7,99,101,?
O=C(NCCCN1CCOCC1)C(=O)N/N=C/c1ccc2c(c1)OCO2,98,10,11,96,96,97
CCN(CC)S(=O)(=O)c1ccc(N2CCOCC2)c(NC(=O)c2ccc(NC(C)=O)cc2)c1,96,nt,nt,99,102,?
OC(COc1ccc(-c2ccccc2)cc1)CN1CCOCC1 (stereo unspecified),102,28,13,101,104,104
O=C(CN(C(=O)CCC(=O)Nc1nccs1)c1cccc(F)c1)NCC1CCCO1 (stereo unspecified),101,37,59*,98,105,116
O=C(N/N=C/c1ccc(-c2ccccc2[N+](=O)[O-])o1)c1cncc(Br)c1,23,6,83*,80,85,78
COc1ccc(-c2nc3ccccc3c(=O)n2CCOc2cc(C)ccc2C)cc1,115,9,8,105,105,106
NNC(=O)C1CC1c1ccc(Cl)cc1 (stereo unspecified),26,13,2,72,96,96
Cn1nc(-c2ccccc2)c(C(O)c2ccc(Cl)cc2)c1Cl (stereo unspecified),103,13,56*,99,100,108
O=C(c1ccc(Cn2cc(Br)cn2)o1)N1N=C(C(F)F)CC1(O)C(F)F (stereo unspecified),145,39,66*,111,150*[activator],145
